TbPYK inhibitor – qHTS of Trypanosoma Brucei Inhibitors | Potency, µM (top dose mostly 76.8 µM), inactives show top-dose activity, negative = inhibition, usual class: inhibitors | pyruvate kinase (Trypanosoma brucei), Q57TT1 | AID 624173, 2012 | 410,000 compounds, 0.12% hits | TbPYK enzyme, Kinase-Glo Plus ATP luminescence, 45 min; note: potency is the fitted concentration of half-maximal effect; % is set by controls: 0 for no effect and ±100 for the full control effect; nearly all actives have a fitted effect of over 50% in size
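Activity of T. brucei pyruvate kinase was followed by Kinase-Glo Plus luminescence after the enzyme reacted 45 min at room temperature with 130 uM ADP (final) and substrate. Test compounds were added before ADP at multiple concentrations.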
LmPK inhibitor – qHTS Assay for Inhibitors of Leishmania Mexicana Pyruvate Kinase (LmPK); purified LmPK, Kinase-Glo ATP luminescence, 1 h; Potency, µM (highest dose often 57.5 µM), for the others: at the highest dose activity change, negative = inhibition, usual class: inhibitors; 290,000 compounds, 0.37% hits; AID 1721, 2009; note: potency is the fitted concentration of half-maximal effect; % is set by controls: 0 for no effect and ±100 for the full control effect
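Screened at intermediate enzyme activity to detect both inhibitors and activators: LmPK at 0.1 nM, with a 0.5 nM enzyme column as activation reference. PEP 0.5 mM, ADP 0.1 mM; ATP detected by luminescence after 1 h.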
Shiga toxin inh – A qHTS for Small Molecule Inhibitors of Shiga Toxin | Vero cells, Shiga toxin protein synthesis inhibition reporter | inhibition, % at 38.7 µM | 290,000 compounds, 9.2% hits | AID 2315, 2010; in the data active = inhibition mostly above about 28%, no sharp cut-off; inactive = mostly below about 43%; note: 0% is about no effect
Sm TGR inh – qHTS Assay for the Inhibitors of Schistosoma Mansoni Peroxiredoxins | 360,000 compounds, 3% hits | AID 485364, 2010 | Schistosoma mansoni thioredoxin glutathione reductase (TGR), Q962Y6 | purified TGR, DTNB reduction, TNB absorbance 405 nm | Potency, µM (top dose mostly 114 µM), for the others: at the top dose activity change, negative = inhibition, hits mostly inhibitors; note: potency is the fitted concentration of half-maximal effect; % is set by controls: 0 for no effect and ±100 for the full control effect; nearly all actives have a fitted effect of over 60% in size
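Kinetic colorimetric format: TGR-catalysed, NADPH-driven DTNB reduction monitored via TNB absorbance. Enzyme dispensed at 20 nM; compound exposure 15 min at room temperature before reaction start.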
FBPA Giardia inh – qHTS Assay for Inhibitors of Fructose-1,6-bisphosphate Aldolase from Giardia Lamblia. A8B2U2. purified Giardia FBPA. Potency, µM (doses to about 59.6 µM), for inactives: top-dose activity, negative = inhibition, usual class: inhibitors. 290,000 compounds, 0.71% hits; note: potency is the fitted concentration of half-maximal effect; % is set by controls: 0 for no effect and ±100 for the full control effect; nearly all actives have a fitted effect of over 55% in size
Target sequence (A8B2U2 whole entry, looked up): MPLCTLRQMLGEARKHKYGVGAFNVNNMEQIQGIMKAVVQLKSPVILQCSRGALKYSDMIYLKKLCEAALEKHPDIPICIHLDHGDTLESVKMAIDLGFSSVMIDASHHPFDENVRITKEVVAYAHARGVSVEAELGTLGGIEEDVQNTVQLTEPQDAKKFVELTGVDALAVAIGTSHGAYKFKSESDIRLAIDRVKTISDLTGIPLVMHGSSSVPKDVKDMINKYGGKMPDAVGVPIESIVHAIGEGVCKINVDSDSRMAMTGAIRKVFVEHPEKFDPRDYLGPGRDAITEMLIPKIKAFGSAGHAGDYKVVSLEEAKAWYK
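40 nM FBPA preincubated 10 min at RT with compound (up to 57.5 uM final), then substrate plus GAPDH/TPI/NAD/arsenate coupling and diaphorase/resazurin added. Fluorescence read after 20 min at RT, 525/598 nm.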
CHX counter – Cycloheximide Counterscreen for Small Molecule Inhibitors of Shiga Toxin. 300,000 compounds, 12% hits. cell reporter, cycloheximide protein synthesis inhibition counterscreen. max response, %; in the data active = max response mostly above about 13%, no sharp cut-off; inactive = mostly below about 14%; note: read at 38.3 µM for the half of the compounds with a filed dose; 0% is about no effect
* hit, by the source's call; ? = inconclusive; . = not tested or not shown. The entries come from a sample that favours hits as a whole. Unless noted, calls come from the whole dose curve; as a rule, active = well fitted curve in the direction sought with a large enough effect; inconclusive = small, poorly fitted or top-dose-only effect, or another doubt; inactive = no such curve, though single readings can be large; an effect the other way counts as inactive or inconclusive.

SMILES	TbPYK inhibitor	LmPK inhibitor	Shiga toxin inh	Sm TGR inh	FBPA Giardia inh	CHX counter
OC(c1ccccc1)(c1ccccc1)c1nccn1-c1ccccc1	-2%	.	.	.	.	.
CCOc1ccccc1C1CC(=O)NC(C)=C1C(=O)OC1CCCCCC1 (configuration not stated)	2%	.	.	-4%	.	.
O=C(O)C1=C[C@H](c2ccc(C(F)(F)F)cc2)C[C@H](OCCCCO)O1	1%	.	.	.	.	.
NC(=O)C(c1ccc(Br)cc1)c1ccc(C(=O)c2ccccc2)cc1 (configuration not stated)	0%	6%	-7	6%	14%	23*
O=C(CCC1N=C2c3ccccc3N=C(SCc3ccc(F)cc3)N2C1=O)NCc1ccco1 (configuration not stated)	-1%	3%	30	25µM*	-12%	19*
CN(C(=O)c1ccccc1)c1nc2ccccc2s1	-13%	-13%	74*	4%	-5%	46*
CC(=O)NCCC(=O)Nc1cc(S(=O)(=O)N2CCOCC2)ccc1N1CCCC1	0%	.	.	1%	.	.
CN(C)CCN(C(=O)c1ccc(S(=O)(=O)N(C)CC2CCCO2)cc1)c1nc2cc3c(cc2s1)OCO3 (configuration not stated)	1%	10%	9	-10%	-15%	25*
CCN(CC)C(=S)SC1CCCCN(C(=O)c2ccccc2)C1=O (configuration not stated)	0%	4%	57*	19%	12%	36*
CCCCC(c1nnnn1C1CCCC1)N1CCN(C2CCCC2)CC1 (configuration not stated)	-6%	-1%	-20	0%	-20%	32*
O=C(CSc1nc2cccnc2n1Cc1ccccc1)N1CCCC1	-9%	2%	2	3%	-1%	-4
CCc1ccc(C2CC(=O)N3CN(c4ccccc4)CSC3=C2C#N)cc1 (configuration not stated)	4.5µM*	-11%	19	35µM*	?	8
COc1ccc(NC(=O)[C@@H]2CCCN2C(=O)[C@@H]2Cc3ccccc3CN2C(=O)OC(C)(C)C)cc1	2%	13%	22	-1%	.	23
CC(=O)c1ccc(-c2cc(C3C4C=CCC(C)C4C(=O)N3Cc3ccccc3)ccc2F)cc1 (configuration not stated)	.	.	-5	.	-1%	1
COc1ccc(C(=O)N2N=C(c3ccccc3)CC2(O)C(F)(F)F)cc1 (configuration not stated)	-5%	-8%	13	-3%	-5%	7
CNc1nc(-c2ccc(Cl)cc2)cs1	-1%	-8%	76*	0%	-17%	27*
CCCC1(C(=O)OC)C=C2C(=C(C(C)C)C(=O)C2C)CN1 (configuration not stated)	.	.	.	.	-20%	.
CC(C)Cc1cc(C(=O)Nc2sc3c(c2C#N)CCC3)no1	-14%	9%	-9	-13%	0%	0
O=C(Cn1cc(S(=O)(=O)N2CCN(c3ccccc3F)CC2)c2ccccc2c1=O)Nc1cccc(C(F)(F)F)c1	1%	.	.	8%	.	.
COCc1nnc(NC(=O)C(C)C)s1	0%	-1%	-4	1%	3%	-1
C/C(=N\Nc1ccc2nncn2n1)c1ccc(Cl)s1	1%	1%	-5	-14%	0%	-1
NC(N)=Nc1nc2ccc([N+](=O)[O-])cc2[nH]1	-7%	-2%	24	-18%	-5%	9.4*
Cc1cc(C)c2oc(-c3ccc(Cl)c(NC(=O)c4cccs4)c3)nc2c1	-9%	.	.	-10%	.	.
CCCS(=O)(=O)c1nc(S(=O)(=O)c2ccc(C)cc2)c(NCC(C)C)s1	6%	.	.	-2%	.	.
Cc1c(Cl)cccc1NC(=O)Cn1c(=O)nc(-c2ccccc2)c2ccccc21	-5%	.	.	2%	.	.
SMILES	TbPYK inhibitor	LmPK inhibitor	Shiga toxin inh	Sm TGR inh	FBPA Giardia inh	CHX counter
Cn1c(-c2ccc(F)cc2)cnc1NCc1ccccc1	-1%	0%	55	1%	-15%	20*
O=C(C1CCCCC1)N1C[C@H](n2cc(C3CC3)nn2)[C@@H](O)C[C@@H]1c1ccc(Cl)cc1	1%	.	.	.	.	.
Cc1nc2c(c(=O)n1Cc1ccccc1Cl)c1nc3ccccc3nc1n2Cc1ccco1	.	-4%	21	2.8µM*	-9%	10
CCn1ccc2cc(S(=O)(=O)N3CCCN(C(=O)Nc4ccc(C)cc4Cl)CC3)ccc21	-8%	.	.	-5%	.	.
Cc1ccc2c(c1)NC(=O)C(CC(=O)NCCCN1CCCCC1)O2 (configuration not stated)	1%	9%	-6	100µM*	3%	-5
COc1ccc(C(=O)N/N=C/C(Br)=C/c2ccccc2)cc1	1%	0%	60*	-8%	-10%	31*
CC(C)(CNc1ccc(S(=O)(=O)C(F)(F)F)cc1[N+](=O)[O-])N1CCOCC1	-1%	-10%	31*	2%	.	35*
COc1ccc(NC(=O)C2Cc3c(-c4ccco4)ccnc3O2)cc1OC (configuration not stated)	-4%	.	.	.	.	.
CCN(CC)C(=O)c1ccc(S(=O)(=O)Cc2ccc(C)cc2)c([N+](=O)[O-])c1	-3%	10%	-8	7.9µM*	12%	-2
CN(Cc1cccnc1)C(=O)CCCc1c[nH]c2ccccc12	0%	-5%	-10	32µM*	1%	-2
Cc1ccc(OCC(=O)Nc2ccc(S(=O)(=O)Nc3ncccn3)cc2)c(C(C)(C)C)c1	-4%	.	.	0%	.	.
Cc1ccc(-n2c(Cl)c(Cl)nc(Cl)c2=O)cc1	4%	-2%	-3	0.79µM*	1%	-6
Cc1cccc(C)c1NC(=O)c1ccc2c(c1)nnn2C1CCCC1	-1%	.	.	5%	.	.
CCCc1nc2ccccc2c(C(=O)N(CC)CC(=O)NCc2cccs2)c1CC	2%	.	.	-3%	.	.
COCCC(=O)N1CCC(Oc2ccc(C(=O)N(C)C3CCCCC3)cc2)CC1	2%	6%	.	?	7%	12*
Cc1nc(N=Nc2cc(S(=O)(=O)O)ccc2S(=O)(=O)O)c(COP(=O)(O)O)c(C=O)c1O	.	.	.	.	-20%	.
O=C(CN1CCOCC1)N1CCOCC1	0%	.	.	.	.	.
